Experimental findings from PubChem BioAssay are described below.

In assay [1] the test system is PRMT1 (protein arginine N-methyltransferase 1). The assay can be described thus: PRMT1 binders on small-molecule microarrays, primary screen, biochemical, small-molecule microarray, 635 nm fluorescence (AID 1088).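 Also: binding of Prmt1 protein to compounds spotted on small-molecule microarray slides.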 Conditions: small-molecule microarray binding, higher = more signal.
Assay [2] is described as follows: yeast growth modulation, basal conditions, primary screen, YJM789 clinical isolate, OD600, 24 h (AID 1089).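 Also: growth of clinical yeast isolate S. cerevisiae YJM 789 seeded 1000 cells per well; test concentration not given here.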 The settings on record: S. cerevisiae YJM789 growth, higher = more signal, called active from +8 up or from −8 down.
Assay [3] can be described thus: fission yeast growth modulation, primary screen, strain 972, OD600, 24 h, no modulator (AID 1090).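 Also: basal condition with compound alone and no growth modifier present; test concentration not given here.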 Conditions: S. pombe 972 growth, higher = more signal, called active from +8 up or from −8 down.
Assay [4] can be described thus: S. cerevisiae growth modulation with rapamycin, primary screen, strain BY4716, OD600, 96 h (AID 1091). Also: test concentration not given here. Conditions: higher = more signal, called active from +8 up or from −8 down.
Assay [5] has as its target Torsin-1A-interacting protein 2 (Homo sapiens) (UniProt Q8NFQ8). The assay can be described thus: LULL1 binders on small-molecule microarray, primary screen, cell lysate, human LULL1 lysate, 635/667 nm fluorescence (AID 1092).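 Also: probe is lysate of COS7 cells overexpressing human LULL1; score merges per-feature 667 nm fluorescence with signal-to-noise.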 Conditions: hLULL1 lysate binding, 635 nm fluorescence, higher = more signal.
Assay [6] in a line: E. coli growth modulation, two-sided OD650, primary screen, E. coli filamentation project, strain DRC41, 24 h (AID 1093).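 Also: MC1000 strain lacking acrAB efflux and sulA so SOS filamentation is blocked; test concentration not given here.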 The settings on record: OD650, 24 h, higher = more signal, called active from +8 up or from −8 down.
A short description of assay [7]: small-molecule microarray binders of probe aLefty2, primary screen, biochemical, biotinylated probe, 635/667 nm fluorescence (AID 1094).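 Also: score merges spot fluorescence near 667 nm with spot signal-to-noise ratio.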 The settings on record: higher = more signal.
Assay [8] relates to Noggin (protein binding on small-molecule microarray). Briefly: Noggin binders on small-molecule microarray, primary screen, biochemical, 635/667 nm fluorescence (AID 1095).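 Also: score merges 667 nm feature fluorescence with signal to noise over triplicate slides.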 The settings on record: 635 nm fluorescence, higher = more signal.
In assay [9] the target is Neurogenic locus notch homolog protein 3 (Homo sapiens) (UniProt Q9UM47). Briefly: NOTCH3 binders on small-molecule microarray, primary screen, biochemical, 635/667 nm fluorescence (AID 1096). The settings on record: NOTCH3 binding, 635 nm fluorescence, higher = more signal.
Neurogenic locus notch homolog protein 3 (Homo sapiens), sequence (Q9UM47 whole entry, looked up): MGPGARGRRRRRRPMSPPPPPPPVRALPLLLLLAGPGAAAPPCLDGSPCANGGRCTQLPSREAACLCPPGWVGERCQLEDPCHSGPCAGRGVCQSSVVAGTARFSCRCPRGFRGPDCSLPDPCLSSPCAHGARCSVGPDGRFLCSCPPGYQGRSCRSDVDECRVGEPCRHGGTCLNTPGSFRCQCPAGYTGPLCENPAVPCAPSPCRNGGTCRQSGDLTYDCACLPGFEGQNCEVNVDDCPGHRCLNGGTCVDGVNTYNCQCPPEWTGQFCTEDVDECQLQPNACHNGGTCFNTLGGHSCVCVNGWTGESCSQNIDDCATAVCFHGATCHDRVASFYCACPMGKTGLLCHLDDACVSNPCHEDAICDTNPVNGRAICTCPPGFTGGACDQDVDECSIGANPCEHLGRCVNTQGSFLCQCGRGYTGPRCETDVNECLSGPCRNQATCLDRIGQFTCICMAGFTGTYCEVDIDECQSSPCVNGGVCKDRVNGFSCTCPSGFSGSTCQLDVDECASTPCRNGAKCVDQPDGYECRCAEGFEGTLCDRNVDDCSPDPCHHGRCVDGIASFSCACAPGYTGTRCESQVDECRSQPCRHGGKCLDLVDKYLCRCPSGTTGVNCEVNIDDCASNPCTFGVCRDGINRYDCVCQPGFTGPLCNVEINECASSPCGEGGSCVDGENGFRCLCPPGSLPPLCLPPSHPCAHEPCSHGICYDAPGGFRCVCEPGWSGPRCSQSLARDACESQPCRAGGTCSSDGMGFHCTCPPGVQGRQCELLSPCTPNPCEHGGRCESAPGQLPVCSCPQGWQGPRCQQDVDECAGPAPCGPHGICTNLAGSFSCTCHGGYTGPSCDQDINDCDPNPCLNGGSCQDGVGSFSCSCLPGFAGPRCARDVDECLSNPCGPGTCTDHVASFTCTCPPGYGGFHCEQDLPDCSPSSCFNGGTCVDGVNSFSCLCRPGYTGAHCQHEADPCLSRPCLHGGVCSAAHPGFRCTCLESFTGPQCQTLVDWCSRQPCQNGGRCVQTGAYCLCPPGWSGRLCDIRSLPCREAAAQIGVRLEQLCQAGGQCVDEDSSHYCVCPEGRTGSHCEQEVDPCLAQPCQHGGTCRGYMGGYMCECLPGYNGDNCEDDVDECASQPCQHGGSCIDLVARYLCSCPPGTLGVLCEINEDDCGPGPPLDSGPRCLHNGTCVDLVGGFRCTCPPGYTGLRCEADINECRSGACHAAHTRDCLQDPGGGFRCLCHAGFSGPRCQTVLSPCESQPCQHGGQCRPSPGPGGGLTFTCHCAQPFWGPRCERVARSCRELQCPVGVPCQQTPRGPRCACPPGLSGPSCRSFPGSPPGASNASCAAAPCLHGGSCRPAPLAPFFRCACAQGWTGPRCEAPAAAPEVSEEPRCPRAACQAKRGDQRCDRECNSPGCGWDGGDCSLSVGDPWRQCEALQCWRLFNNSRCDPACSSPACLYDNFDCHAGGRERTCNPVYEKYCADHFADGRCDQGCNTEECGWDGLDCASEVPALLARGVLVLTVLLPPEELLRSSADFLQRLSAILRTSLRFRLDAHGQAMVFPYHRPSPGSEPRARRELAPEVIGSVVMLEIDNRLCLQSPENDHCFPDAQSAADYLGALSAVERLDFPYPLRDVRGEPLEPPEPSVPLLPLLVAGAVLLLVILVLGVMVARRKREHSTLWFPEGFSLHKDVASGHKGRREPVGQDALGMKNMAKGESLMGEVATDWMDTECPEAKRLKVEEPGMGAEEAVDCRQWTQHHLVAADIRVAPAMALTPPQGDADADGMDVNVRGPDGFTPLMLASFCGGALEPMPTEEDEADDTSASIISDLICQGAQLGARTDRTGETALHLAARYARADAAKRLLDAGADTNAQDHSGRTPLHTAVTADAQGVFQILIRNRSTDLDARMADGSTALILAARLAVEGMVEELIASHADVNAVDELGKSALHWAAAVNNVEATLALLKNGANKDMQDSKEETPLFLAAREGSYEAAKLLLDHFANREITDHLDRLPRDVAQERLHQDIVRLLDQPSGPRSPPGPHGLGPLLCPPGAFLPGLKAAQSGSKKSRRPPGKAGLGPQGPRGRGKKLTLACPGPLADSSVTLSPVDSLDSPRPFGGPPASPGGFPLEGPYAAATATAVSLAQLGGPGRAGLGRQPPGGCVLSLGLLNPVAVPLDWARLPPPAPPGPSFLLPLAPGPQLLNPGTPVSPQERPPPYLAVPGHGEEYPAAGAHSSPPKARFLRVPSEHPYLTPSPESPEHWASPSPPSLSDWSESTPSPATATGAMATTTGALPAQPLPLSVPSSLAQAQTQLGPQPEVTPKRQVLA
The nature of assay [10]: small-molecule microarray binders of probe aEGFR, primary screen, biochemical, biotinylated probe, 635/667 nm fluorescence (AID 1097).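 Also: probe is a biotinylated anti-EGFR antibody binding compounds printed on slides; score combines fluorescence near 667 nm and signal to noise of each spot.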 Conditions: higher = more signal.

Calls of active or inactive are those of the source.

Torsin-1A-interacting protein 2 (Homo sapiens), sequence (Q8NFQ8 whole entry, looked up): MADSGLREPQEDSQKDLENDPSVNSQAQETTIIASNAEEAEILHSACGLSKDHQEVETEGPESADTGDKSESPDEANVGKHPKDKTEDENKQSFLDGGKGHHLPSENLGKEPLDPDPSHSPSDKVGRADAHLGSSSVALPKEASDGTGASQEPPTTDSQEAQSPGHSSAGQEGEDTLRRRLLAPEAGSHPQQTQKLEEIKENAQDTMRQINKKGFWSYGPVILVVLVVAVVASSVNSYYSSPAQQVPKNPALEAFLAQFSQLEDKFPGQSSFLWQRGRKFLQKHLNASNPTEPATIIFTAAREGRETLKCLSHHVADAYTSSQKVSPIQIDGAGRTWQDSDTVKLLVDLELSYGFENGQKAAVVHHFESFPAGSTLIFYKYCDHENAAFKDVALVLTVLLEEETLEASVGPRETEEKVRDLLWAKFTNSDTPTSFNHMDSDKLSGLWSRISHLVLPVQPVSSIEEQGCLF

Turning to `C#CCN1[C@@H](Cc2ccc(O)cc2)C(=O)O[C@H](Cc2ccccc2)[C@@H]1/C=C/C1CC1`, the composite z-score is -0.193 in assay [1]; 0.602 in [5]; -0.144 in [7]; -0.204 in assay [8]; -0.139 in assay [9]; -0.0081 in [10]. For the same molecule, the z-score was -0.257 (inactive) in [2], -4.95 (inactive) in [3], 1.09 (inactive) in [4] and -0.495 (inactive) in assay [6].

With `[N-]=[N+]=NCc1ccccc1[C@H]1OC(c2ccc(OCCCO)cc2)=N[C@@]1(Cc1ccccc1)C(=O)N1CCCCC1`, the composite z-score in assay [1] was 1.55; in assay [5] it was 3.33; in assay [7], 0.0004; in assay [8], 1.37; in assay [9], 1.13; in assay [10], 0.038. Also, the z-score in assay [2] is -1.88 (inactive); in assay [3] it was -0.575 (inactive); in assay [4], 1.32 (inactive); in [6] it was 1.56 (inactive).

For `O=C1C2C=CC(C(O)c3cc(C(F)(F)F)cc(C(F)(F)F)c3)N(Nc3ccccc3)C2C(=O)N1c1ccccc1` (stereo not given), the composite z-score in [1] is 1.29; in assay [5] it was 3.23; in [7], -0.0156; in assay [8], -0.105; in assay [9], 0.581; in assay [10], -0.0536. The z-score in assay [2] is 1 (inactive); in assay [3], -0.158 (inactive); in assay [4] it was 3.15 (inactive); in [6] it was -0.747 (inactive).

With `CCCCC(=C=CC[C@@H](O)c1cccc(OCCO)c1)C[C@@H](O)c1ccccn1`, the composite z-score was 1.55 in assay [1]; 2.07 in assay [5]; -0.207 in assay [7]; 1.46 in [8]; 1.01 in assay [9]; -0.099 in [10]. For the same molecule, the z-score in [2] is -0.937 (inactive); in [3], -0.606 (inactive); in [4], -0.725 (inactive); in [6] it was 0.149 (inactive).

With `C=CCN1Cc2ccccc2[C@@H]2OC(c3ccc(OCCCO)cc3)=N[C@]2(CCS(=O)(=O)c2ccccc2)C1=O`, the composite z-score in [1] was 1.55; in assay [5] it was 3.35; in assay [7], 0.0642; in [8] it was 0.704; in [9], 1.01; in assay [10], -0.0261. Moreover, the z-score was 0.863 (inactive) in assay [2], 1.45 (inactive) in assay [3], 3.51 (inactive) in assay [4] and 0.953 (inactive) in assay [6].

On to `CCOC(=O)C[C@H]1[C@H](OC(=O)c2ccc(-c3ccccc3)cc2)[C@@H](NC(=O)c2ccccc2)c2cc(OCCCO)ccc2N1C(=O)c1ccc2ccccc2n1`, for which the composite z-score was 0.316 in assay [1]; 1.23 in [5]; 0.0769 in assay [7]; 0.0388 in assay [8]; 0.742 in assay [9]; -0.0031 in assay [10]. Further, the z-score was -1.04 (inactive) in assay [2], 0.0452 (inactive) in [3], 0.545 (inactive) in assay [4] and -0.751 (inactive) in assay [6].

Regarding `C=C(/C(=C/C[C@H](OC(=O)c1ccncc1)c1ccc(OCCO)cc1)c1cc(C(=O)OC)ccc1OC)C(C)C`, the composite z-score is 1.03 in [1]; 1.73 in [5]; -0.072 in assay [7]; 0.609 in assay [8]; 0.381 in assay [9]; 0.122 in assay [10]. Moreover, the z-score was 0.236 (inactive) in assay [2], -1.26 (inactive) in assay [3], -0.359 (inactive) in assay [4] and 1.09 (inactive) in [6].

For `C=CCC(OC(C)=O)[C@@H]1[C@@H](N(Cc2ccc(-c3cccc(C(F)(F)F)c3)o2)C(=O)Cc2ccc(OC)cc2)c2cc(OCCCO)ccc2N1C(=O)c1ccc2ccccc2c1` (stereo not given in full), the composite z-score was -0.485 in assay [1]; 0.589 in [5]; 0.0079 in [7]; 0.397 in [8]; 0.035 in [9]; -0.127 in assay [10]. For the same molecule, the z-score in [2] is 0.514 (inactive); in assay [3] it was 0.428 (inactive); in [4], -0.645 (inactive); in [6], 0.315 (inactive).

With `COc1cc(OC)c(C(O)C2C=CC3C(=O)NC(=O)C3N2Nc2ccccn2)cc1Br` (stereo not given), the composite z-score worked out at 1.49 in assay [1]; 0.645 in assay [5]; 0.0917 in assay [7]; 0.458 in assay [8]; 0.716 in assay [9]; 0.131 in assay [10]. For the same molecule, the z-score is -0.0137 (inactive) in [2], -0.289 (inactive) in assay [3], 0.204 (inactive) in assay [4] and -0.564 (inactive) in [6].

`C=CCNC(=O)[C@H]1[C@@H]2C(=O)O[C@@H](c3ccccc3)[C@@H](c3ccccc3)N2[C@@H](c2ccc(O)cc2)[C@]12C(=O)Nc1ccc(C#CCCO)cc12`: the composite z-score in assay [1] is 0.586; in assay [5], 1.97; in assay [7] it was -0.0915; in [8], -0.325; in [9], -0.356; in [10] it was -0.201. The z-score in assay [2] was 1.35 (inactive); in [3] it was 1.84 (inactive); in assay [4], 1.13 (inactive); in assay [6], 0.515 (inactive).

As to `COCCOC(=O)N1C(=O)[C@@]2(c3ccccc31)[C@H](C(=O)N1CCc3cc(OC)c(OC)cc3C1)[C@H]1C(=O)O[C@H](c3ccccc3)[C@H](c3ccccc3)N1[C@@H]2c1ccc(O)cc1`, the composite z-score in assay [1] was found to be 1.51; in assay [5], 2.85; in [7], 0.206; in assay [8], 1.39; in assay [9], 0.806; in assay [10], 0.0383. The z-score in assay [2] was -0.654 (inactive); in assay [3] it was 0.194 (inactive); in assay [4] it was 1.8 (inactive); in assay [6] it was 2.31 (inactive).

In the case of `COC(=O)c1c(CC[C@@H](CO)NC(=O)N[C@H](Cc2ccccc2)Cn2cc(-c3ccccn3)nn2)oc(C(C)=O)c1C(=O)OC`, the composite z-score in assay [1] was 0.73; in [5], 1.68; in assay [7] it was -0.207; in assay [8], -0.151; in assay [9], 0.0619; in assay [10], -0.096. In addition, the z-score in assay [2] was -0.413 (inactive); in [3], 0.0254 (inactive); in [4], -0.398 (inactive); in assay [6] it was -0.419 (inactive).

In the case of `O=C1NC(=O)C2C1C=CC(C(O)C=Cc1ccc([N+](=O)[O-])cc1)N2Nc1ccc(Cl)cc1Cl` (stereo not given), the composite z-score in assay [1] is 0.782; in assay [5], 2.47; in assay [7], 0.729; in assay [8] it was -0.518; in assay [9], 1.11; in assay [10], 0.285. For the same molecule, the z-score in [2] is -0.17 (inactive); in assay [3], -1.23 (inactive); in assay [4] it was -0.103 (inactive); in [6] it was -2.27 (inactive).

In the case of `CCCC=C(CCC)[C@@H](NS(=O)(=O)c1ccc(Cl)cc1)c1ccc(C(=O)OC)cc1`, the composite z-score in assay [1] was 0.687; in assay [5] it was 0.735; in [7] it was 0.0007; in assay [8], -0.392; in assay [9], -1.6; in [10], 0.0219. The z-score in [2] is -0.288 (inactive); in assay [3], 0.745 (inactive); in assay [4], -0.825 (inactive); in [6] it was 0.0177 (inactive).

For `CCCCN1CC=CC23O[C@@H]4C=CCCOC(=O)C4[C@H]2C(=O)N(CCCCCO)[C@@H]3C1=O` (stereo not given in full), the composite z-score was -0.726 in assay [1]; 0.905 in assay [5]; -0.168 in [7]; -0.548 in [8]; -0.73 in [9]; -0.0987 in assay [10]. The z-score in [2] was -0.494 (inactive); in [3], 0.0411 (inactive); in assay [4], 0.025 (inactive); in [6] it was -0.0111 (inactive).

On to `O=C(O)C1N=C(c2ccc(OCCCO)cc2)N(c2ccccc2)O1` (stereo not given), for which the composite z-score is 1.49 in assay [1]; 2.03 in [5]; 0.0399 in assay [7]; 0.306 in [8]; 0.12 in assay [9]; -0.0828 in assay [10]. For the same molecule, the z-score is -0.371 (inactive) in assay [2], 0.651 (inactive) in assay [3], -0.377 (inactive) in assay [4] and 0.281 (inactive) in [6].

As to `COCC(=C=CC[C@@H](O)c1ccc(OCCO)cc1)C[C@@H](O)c1ccccn1`, the composite z-score is 0.37 in assay [1]; 0.608 in [5]; -0.0931 in [7]; 0.274 in assay [8]; -0.0817 in assay [9]; 0.361 in assay [10]. Further, the z-score in [2] was -0.64 (inactive); in assay [3], -1.13 (inactive); in [4], -0.0669 (inactive); in assay [6] it was -0.136 (inactive).

On to `C[N+](C)(C)CCCC[C@@H]1NC(=O)[C@@H]2C[C@H](C(=O)NCCCCCCNC(=O)CS)[C@H](c3ccc(O)cc3)N2C1=O`, for which the composite z-score in assay [1] was 0.567; in assay [5] it was 0.479; in assay [7], -0.115; in [8] it was -0.533; in assay [9], -0.627; in [10] it was -0.225. Moreover, the z-score was 0.562 (inactive) in assay [2], -0.0042 (inactive) in assay [3], 0.525 (inactive) in assay [4] and -0.0327 (inactive) in assay [6].
